Compounds with a hit are over-represented: about 8.8% of the library has one in this group of screens.
HT1080 IDH1KD tx – HT-1080 IDH1 knockdown cell toxicity (counter line). HT-1080 IDH1 knockdown viability, ATP luminescence, 48 h. Potency, µM (doses to about 46.1 µM), inactives show at the highest dose activity, negative = toxicity, usual class: cytotoxic. 360,000 tested, 2% active. AID 686971;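 also: potency is read from the fitted curve at half-maximal effect; 0% = DMSO wells and -100% = cell-free medium wells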
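Cytotoxicity counter-line: IDH1KD HT-1080, 48 h, CellTiter-Glo. Curves classed by r2, magnitude and activity.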
HT1080-NT tox – kills 2HG-producing HT-1080-NT fibrosarcoma cells. Potency, µM (highest dose often 46.1 µM), inactives show at the top dose activity, negative = less viability, usual class: cytotoxic. 360,000 tested, 1.6% active. HT-1080-NT fibrosarcoma viability, CellTiter-Glo ATP luminescence, 48 h;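 also: NT is the 2HG producing partner of a matched IDH1 knockdown line; potency is read from the fitted curve at half-maximal effect; 0% = DMSO-treated cells and -100% = media-only wells without cells; nearly all actives have a fitted effect of over 55% in size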
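HT-1080-NT fibrosarcoma cells (2HG-overproducing), 750 cells/well in RPMI with 5% FBS, dosed after 2 h and incubated 48 h at 37C. CellTiter-Glo luminescence normalized to DMSO and no-cell wells; concentration-response curves fitted and classed.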
KB-V1 cytotox – kills drug-selected multidrug resistant KB-V1 cells | KB-V1 MDR cells viability, CellTiter-Glo, 72 h | Potency, µM (titrated, usually from 46.1 µM), hits mostly cytotoxic | 400,000 tested, 3.4% active | AID 1347076; also: potency is read from the fitted curve at half-maximal effect; nearly all actives have a fitted effect of over 60% in size
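Following 72 h at 37 degrees C with compound, KB-V1 cell viability was read by CellTiter-Glo luminescence, medium being phenol-red-free DMEM plus 10% FBS; concentration-response parameters came from normalized, curve-fitted qHTS data.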
KB-3-1 cytotox – kills parental KB-3-1 adenocarcinoma cells | AID 1347075 | KB-3-1 viability, CellTiter-Glo ATP luminescence, 72 h | Potency, µM (series often up to 46.1 µM), hits mostly cytotoxic | 400,000 tested, 1.4% active; also: potency is read from the fitted curve at half-maximal effect; nearly all actives have a fitted effect of over 60% in size
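Using CellTiter-Glo luminescence, growth of non-resistant KB-3-1 adenocarcinoma cells is assessed 72 h after pin-tool compound addition at 37 °C. Normalized responses across the concentration series yield fitted curves.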
IL1B secr inh – inflammasome signaling inhibition, IL-1 beta readout | 360,000 tested, 4.7% active | activity change, % at 57.5 µM | THP-1 LPS/ATP IL-1B secretion, AlphaLISA, 16 h; active compounds read low; in the data active = activity change below about -50%; inconclusive = mostly about -30% to -49%
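THP-1 cells pretreated 1 hr with compounds (up to 57.5 uM final), then stimulated with LPS (250 ng/mL final) plus ATP (1.25 mM final); secreted IL-1B measured by AlphaLISA after 16 hr, decreased signal indicating inhibition.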
Starred values were filed as active, the others as inactive; i = inactive; ? = inconclusive; . = not tested or not shown; ! = a repeat was not active. Unless noted, calls follow the shape of the dose curve; as a rule, active = well fitted curve in the direction sought with a large enough effect; inconclusive = small, poorly fitted or top-dose-only effect, or another doubt; inactive = no such curve, though single readings can be large; an effect the other way counts as inactive or inconclusive. Unless noted, % is scaled to controls: 0 for no effect and ±100 for the full control effect.

SMILES	HT1080 IDH1KD tx	HT1080-NT tox	KB-V1 cytotox	KB-3-1 cytotox	IL1B secr inh
CCCCCCSc1ccc([C@@H]2[C@@H]3C(=O)N(C)C(=O)[C@@H]3[C@]3(C(=O)OC)CCCCN23)cc1OC	?	29µM*	?	i	0
CN(CC(=O)Nc1ccc(F)cc1)C(=O)CN1C(=O)NC2(CCCC2)C1=O	-13%	-29%	i	i	5
O=C(Nc1ccccc1)C1=C[C@H](C2CCCCC2)C[C@H](OCc2ccc(CO)cc2)O1	-17%	-15%	i	i	-51*
CC1(C)Cc2cccc(OCC(=O)Nc3cc(S(C)(=O)=O)ccc3Cl)c2O1	-1%	-4%	i	i	5
OC(COc1ccc2ccccc2c1Br)Cn1cnc(-c2ccccc2)c1 (stereo unspecified)	?	?	i	i	-96*
CN(CC(=O)NCCCc1ccccc1)Cc1ccc(Br)cc1	-4%	?	i	i	-8
CCc1ccc(NC(=O)N(Cc2cccnc2)Cc2ccco2)cc1	-14%	11%	15µM*	i	-16
Cc1cc(Cl)ccc1NC(=S)NCc1ccco1	14%	14%	21µM*	i	-10
COc1ccc(/C=C/C(O)=C2/C(=O)N(C)C3(C)CC2c2ccccc2O3)cc1 (stereo unspecified)	?	?	?	?	-91*
COc1ccc(C)cc1NC(=O)CN1C(=O)COc2ccc(S(=O)(=O)N3CCCCCC3)cc21	-7%	-12%	i	i	-54*
CCn1cc2nc(SCc3ccccc3Cl)n(Cc3ccc(OC)cc3)c(=O)c2n1	.	.	i	i	.
CC(=O)c1c(OCC(=O)O)ccc2c(C)cc(=O)oc12	-2%	12%	i	i	17
CN1C(=O)C2(c3ccccc31)N(c1ccc(Br)cc1)C(=O)CS2(=O)=O (stereo unspecified)	.	.	i	i	.
O=C(NC(c1cccnc1)c1ccc2c(c1)OCO2)C1CCN(CCOc2ccc(Cl)cc2Cl)CC1 (stereo unspecified)	18µM*	?	i	i	-68*
COC(=O)Cc1nnc(SCC(=O)Nc2ccccc2)c2ccccc12	-5%	5%	i	i	-63*
CCCOc1ccc(C(=O)OCC(=O)c2c(N)n(C)c(=O)n(C)c2=O)cc1OCC	14%	22%	i	i	-4
O=c1c2oc3nc4c(cc3c2ncn1CCCc1ccccc1)CCCC4	-3%	-14%	i	i	-53*
CCC(C)N=C1Sc2nc3ccc(C)cc3cc2CN1CCOC (stereo unspecified)	-3%	-2%	i	i	-83*
O=C(NNC(=O)c1cc(-c2ccncc2)nc2ccccc12)Nc1ccc(F)cc1	12%	6%	i	i	i
O=C1CC(c2cccc(O)c2)Oc2ccccc21 (stereo unspecified)	-5%	1%	?	i	-83*
COc1ccccc1/C=C/c1nc2ccc(OC(C)=O)cc2c(=O)o1	17%	5%	?	i	4
O=C1S/C(=C\c2ccc(N3CCOCC3)o2)C(=O)N1Cc1ccc(F)cc1	3.2µM*	6.3µM*	i	i	-9
COc1ccc2ccccc2c1CNCCCN1CCOCC1	-6%	-12%	i	i	4
O=C(Nc1ccccc1Br)C1CC(=O)N(c2ccc3c4c(cccc24)CC3)C1 (stereo unspecified)	?	?	?	4.6µM*	?
COc1ccc(CN(C)C(=O)c2cccc(NS(=O)(=O)c3ccccc3)c2)cc1F	-1%	-11%	8.2µM*	i	-7
SMILES	HT1080 IDH1KD tx	HT1080-NT tox	KB-V1 cytotox	KB-3-1 cytotox	IL1B secr inh
COCCN(CCOC)S(=O)(=O)c1ccc(C(=O)Nc2nc(-c3ccccc3)c(C(=O)c3ccccc3)s2)cc1	4%	9%	?	i	28
O=C(CSc1nc(-c2cccs2)nc2ccccc12)NC1CCS(=O)(=O)C1 (stereo unspecified)	5%	-1%	i	i	-2
COc1cccc2c1OCC([C@@H]1C[C@H]3CN(Cc4cccc(Cl)c4)C(=O)[C@]34CCCN14)=C2	-20%	-19%	i	i	-61*
CC(C)(C)C(=O)N1CCN(c2ccc(NC(=O)c3ccc4c(c3)OCCO4)cc2)CC1	-11%	-7%	?	?	-77*
O=C(NC(=S)NN1CCCCC1c1cccnc1)c1ccc(Br)cc1 (stereo unspecified)	-2%	-15%	i	i	-55*
COc1cc2c(cc1OC)C(c1cccc([N+](=O)[O-])c1)N(C(=O)CCC(=O)O)CC2 (stereo unspecified)	0%	0%	i	i	3
O=C(Nc1ccccn1)c1ccc(S(=O)(=O)c2ccc(Cl)cc2)cc1	-5%	-2%	7.3µM*	?	?
CCNC(=O)C(=O)c1c(-c2ccccc2)[nH]c2ccccc12	11%	2%	?	i	7
CCC(C(=O)Nc1cc(C(F)(F)F)ccc1Cl)n1nc(C)c2sc3ccccc3c2c1=O (stereo unspecified)	.	.	i	i	.
C[C@@H]1CN([C@@H](C)CO)S(=O)(=O)c2ccc(C#CC3CCCCC3)cc2O[C@@H]1CN(C)Cc1cccnc1	?	?	?	i	-66*
COc1ccccc1[C@]1(C)ON(c2ccccc2C(F)(F)F)C1=O	?	?	?	i	-100*
O=C(CN1C(=O)COc2ccccc21)N(Cc1ccc2c(c1)OCO2)CC1CCCO1 (stereo unspecified)	-21%	-3%	4.1µM*	i	-16
CSc1ccc(C(=O)C2CCCN(Cc3cccn3-c3cccnc3)C2)cc1 (stereo unspecified)	-20%	?	?	?	-96*
CCc1nnc(N/N=C/c2ccccc2F)n1N	?	?	i	i	42
Cc1cccc2cc(CN(C(=S)NCC(C)C)C3CCCC3)c(=O)[nH]c12	-2%	-2%	?	i	?
O=C(NCc1ccc(Cl)cc1)C1CCCN(c2ncnc3c2nc2n3CCCCC2)C1 (stereo unspecified)	-1%	7%	i	i	13
CCOc1ccc2nc(N3CCCC(C(=O)NCCCN4C(C)CCCC4C)C3)sc2c1 (stereo unspecified)	?	?	i	i	-70*
Cc1ccc(S(=O)(=O)c2nc(Nc3ccccc3)sc2Cl)cc1	-14%	-12%	i	?	0
COc1ccccc1C1(O)C(=O)Nc2ccc(C)cc21 (stereo unspecified)	3%	0%	i	i	3
O=C(c1cc([N+](=O)[O-])ccc1N1CCCCC1)N1CCCCC1	?	6%	16µM*	i	0
COc1ccc(NCc2nnc(SCc3ccc(Cl)cc3)n2-c2ccccc2)cc1	-25%	?	?	?	-53*

Screening results: PubChem, National Center for Advancing Translational Sciences (NCATS)
